From PubChem
Only some compounds are listed: those with a hit (about 6.3% of all), similar ones and a draw of the others.
ATXN2 expr inh – inhibitors of ATXN2 expression; HEK-293 ATXN2-luciferase reporter, luminescence, 24 h; Potency, µM (top dose mostly 57 µM), without a hit: top-dose activity change, negative = inhibition, actives largely listed as inhibitors; actives 0.72% (n = 360,000); AID 1745845; further: on the % scale 0 is the no-effect control and ±100 the full control effect; nearly all actives have a fitted effect of over 55% in size
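ATXN2-luciferase reporter cells (luciferase flanked by upstream and downstream ATXN2 gene portions) were treated 24 h at 37 °C with compounds at up to 57 uM. SteadyGlo luminescence gave expression; GF-AFC fluorescence gave viability.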
S2 tox – cell viability loss in ATXN counter-screen. S2 cells (HEK-293 line with an ATXN2-luciferase reporter) viability, CellTiter-Fluor protease fluorescence, 24 h. actives 0.49% (n = 400,000). Potency, µM (highest dose often 56.7 µM), usual class: cytotoxic; further: nearly all actives have a fitted effect of over 40% in size
Gal4-VP16 FLuc – inhibits Gal4-VP16 luciferase reporter, ROR gamma counter-screen | Drosophila S2 Gal4-VP16 UAS-luciferase, luminescence, 20 h | Potency, µM (titrated, usually from 53.6 µM), inactives show at the top dose activity, negative = inhibition, actives largely listed as inhibitors | actives 3.5% (n = 310,000) | AID 2546;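 further: Gal4-VP16 expression switched on by copper sulfate through the metallothionein promoter; on the % scale 0 is the no-effect control and ±100 the full control effect; nearly all actives have a fitted effect of over 50% in size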
TGFb SMAD3 inh – inhibitors of TGF-b signaling; HepG2 CAGA-GFP TGF-b/SMAD3 reporter, GFP fluorescence, 18 h; TGF-beta stimulated, 500 pg/mL final; Potency, µM (highest dose often 46.1 µM), for the others: top-dose activity, negative = inhibition, usual class: inhibitors; actives 1.2% (n = 410,000); AID 588855; further: on the % scale 0 is the no-effect control and ±100 the full control effect; nearly all actives have a fitted effect of over 65% in size
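Read-out: total well GFP (ex488/em500-530) summed from mean per-cell fluorescence. Cells: HEPG2 CAGA-GFP, 1% FBS DMEM, 18 h at 37 degrees C with 500 pg/mL final TGF-beta. Unstimulated wells served as the full-inhibition control; stimulated DMSO wells = 0%.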
HepG2 tox – HepG2 cytotoxicity, counter-screen for TGF-b inhibitors. AID 588856. actives 0.76% (n = 410,000). Potency, µM (highest dose often 46.1 µM), for inactives: top-dose activity change, negative = cytotoxicity, most hits filed as cytotoxic. HepG2 CAGA-GFP viability, ATP luminescence, 18 h
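HepG2 CAGA-GFP cells (1000/well, DMEM with 1% FBS) received compound, then TGF-beta at 500 pg/mL final, and were incubated 18 hours at 37 degrees C. Viability was read by CellTiter-Glo luminescence. Media-only wells were set as complete cell-killing and DMSO as no toxicity.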
RORgamma inh – ROR gamma (mouse) transcription inhibition | Drosophila S2 Gal4-RORgamma UAS-luciferase reporter, 20 h | P51450 | Potency, µM (series often up to 53.6 µM), for inactives: at the highest dose activity change, negative = inhibition, actives largely listed as inhibitors | actives 5.4% (n = 310,000); further: on the % scale 0 is the no-effect control and ±100 the full control effect; nearly all actives have a fitted effect of over 60% in size
Target sequence (P51450 whole entry, looked up, the tested form may be a part): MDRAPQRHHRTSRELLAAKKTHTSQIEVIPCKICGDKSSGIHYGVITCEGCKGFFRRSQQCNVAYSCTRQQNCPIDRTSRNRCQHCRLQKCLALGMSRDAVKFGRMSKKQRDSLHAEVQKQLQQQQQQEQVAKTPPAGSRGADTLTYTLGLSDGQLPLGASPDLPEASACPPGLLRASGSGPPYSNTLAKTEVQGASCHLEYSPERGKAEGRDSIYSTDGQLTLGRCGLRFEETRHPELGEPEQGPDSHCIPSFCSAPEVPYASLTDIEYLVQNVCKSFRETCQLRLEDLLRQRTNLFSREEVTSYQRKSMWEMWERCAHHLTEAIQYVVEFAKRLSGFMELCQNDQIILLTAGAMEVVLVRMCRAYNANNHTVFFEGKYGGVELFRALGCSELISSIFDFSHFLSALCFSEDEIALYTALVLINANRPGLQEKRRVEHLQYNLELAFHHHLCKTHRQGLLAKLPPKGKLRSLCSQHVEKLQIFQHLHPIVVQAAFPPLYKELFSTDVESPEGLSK
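Using a luciferase readout, inhibitors were identified by reduced reporter activity in Drosophila cells coexpressing a copper-inducible Gal4–ROR gamma fusion and UAS-driven Photinus luciferase, incubated 20 hr after 700 uM copper sulfate.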
Active calls of the source: *; [ ] = another dose, or the depositor's remark. The call rests on the fitted dose curve; in most records, active means well fitted curve in the direction sought with a large enough effect; inconclusive means small, poorly fitted or top-dose-only effect, or another doubt; inactive means no such curve, though single readings can be large; an effect the other way counts as inactive or inconclusive. Potency means the concentration at half of the fitted maximal effect.

Screening Cc1cc(Br)cn2c(Cc3ccsc3)c(-c3ccco3)nc12 returned ATXN2 expr inh inconclusive, S2 tox inconclusive, TGFb SMAD3 inh 6.3µM* and HepG2 tox 16µM*.
Screening CC1(C)[C@H]2CC[C@]3(C)[C@@H](C(=O)C=C4[C@@H]5C[C@@](C)(C(=O)O)CC[C@]5(C)CC[C@]43C)[C@@]2(C)CC[C@@H]1O returned ATXN2 expr inh 0%.
For NC1=C(Cl)C(=O)c2ccccc2C1=O the results were ATXN2 expr inh inconclusive, S2 tox inconclusive, TGFb SMAD3 inh inconclusive and HepG2 tox 5.6µM*.
Screening COc1ccc(C(=O)Nc2ccc(NC(=O)c3cccs3)cc2)cc1[N+](=O)[O-] returned ATXN2 expr inh -33%, S2 tox inactive, Gal4-VP16 FLuc -9%, TGFb SMAD3 inh 13%, HepG2 tox 7% and RORgamma inh -38%.
Screening O=C(NCc1cccs1)c1cc(-c2ccccc2)nc2ccccc12 returned ATXN2 expr inh 5%, S2 tox inconclusive, Gal4-VP16 FLuc 1%, TGFb SMAD3 inh -8%, HepG2 tox -4% and RORgamma inh 10%.
For O=C(Nc1ccc(F)cc1)c1cccnc1Oc1ccccc1 the results were ATXN2 expr inh 18%, S2 tox inactive, Gal4-VP16 FLuc 2%, TGFb SMAD3 inh 0%, HepG2 tox 3% and RORgamma inh 23%.
Screening Cc1ccc(C(=O)CSc2nnnn2C(C)C)c(C)c1 returned ATXN2 expr inh 7.9µM*, S2 tox inactive, Gal4-VP16 FLuc 13µM*, TGFb SMAD3 inh -2%, HepG2 tox -5% and RORgamma inh 11µM*.
Screening NC(=O)NC(=O)COC(=O)/C=C/c1cccc(Br)c1 returned S2 tox inconclusive, Gal4-VP16 FLuc 4%, TGFb SMAD3 inh -1%, HepG2 tox 5% and RORgamma inh 6%.
COc1cccc(OC)c1C(=O)NC(=S)NCc1ccccc1 was read as ATXN2 expr inh 3%[11.3 µM], S2 tox inactive, Gal4-VP16 FLuc inconclusive, TGFb SMAD3 inh 2%, HepG2 tox 0% and RORgamma inh 10µM*.
`Cc1c(Cl)cccc1NC(=S)N1CCCN(Cc2ccccc2F)C1` gave ATXN2 expr inh -33%, S2 tox inactive, Gal4-VP16 FLuc inconclusive, TGFb SMAD3 inh inconclusive, HepG2 tox -4% and RORgamma inh 13µM*.
`CCN(CC)C(=O)c1cccc(-c2csc(C(C)(O)c3ccc(F)c(F)c3)n2)c1` (centres undefined) gave ATXN2 expr inh inconclusive, S2 tox inconclusive, TGFb SMAD3 inh inconclusive and HepG2 tox -10%.
Screening O=C(c1ccc2c(c1)N(Cc1ccc(F)cc1)C(=O)c1ccccc1S2(=O)=O)N1CCCCCC1 returned ATXN2 expr inh -28%, S2 tox inactive, TGFb SMAD3 inh inconclusive and HepG2 tox -6%.
`COc1ccc(-n2c(CCNC(=O)c3ccccc3C(F)(F)F)nnc2SC)cc1` gave S2 tox inactive.
Screening Cc1ccc(-c2ccc(/C=N/NC(=S)Nc3ccccc3)o2)cc1[N+](=O)[O-] returned ATXN2 expr inh -16%, S2 tox inconclusive, Gal4-VP16 FLuc 13µM*, TGFb SMAD3 inh 1%, HepG2 tox -13% and RORgamma inh 0.89µM*.
`Cc1ccc(NC(=O)Cn2nc(-c3ccc(Cl)cc3)c3ccccc3c2=O)cc1` gave ATXN2 expr inh 11%, S2 tox inactive, TGFb SMAD3 inh 0% and HepG2 tox 6%.
Screening Nc1nc(=O)n([C@H]2CSC(CO)O2)cc1F (some centres undefined) returned ATXN2 expr inh -5%.
For CC(C)(C)OC(=O)N1CC2(CCCCC2)CC1Cc1ccc(C(F)(F)F)cc1 (centres undefined) the results were ATXN2 expr inh -7%, S2 tox inactive, TGFb SMAD3 inh -2% and HepG2 tox -47%.
For COc1cccc(-c2nc(NC3CC3)c3ccccc3n2)c1 the results were Gal4-VP16 FLuc 7% and RORgamma inh 4%.
`S=C(Nc1cc(Cl)cc(Cl)c1)N1CCN(c2ccccn2)CC1` gave ATXN2 expr inh -22%, S2 tox inactive, Gal4-VP16 FLuc -22%, TGFb SMAD3 inh 0%, HepG2 tox 5% and RORgamma inh 11µM*.
Screening Cc1ccc(OCc2nnc(SCC(=O)CC(=O)Nc3ccccc3)o2)cc1 returned ATXN2 expr inh 68%, S2 tox inactive, Gal4-VP16 FLuc inconclusive, TGFb SMAD3 inh -12%, HepG2 tox -32% and RORgamma inh 13µM*.
Screening CNC(=O)NC(=O)C(C)OC(=O)c1c2c(nc3ccccc13)/C(=C/c1cccs1)CC2 (centres undefined) returned ATXN2 expr inh 0%, Gal4-VP16 FLuc 0.13µM*, TGFb SMAD3 inh inconclusive, HepG2 tox 11% and RORgamma inh 0.63µM*.
Screening CCOc1ccc(NC(=O)c2ccc3c(=O)n(-c4ccc(OC)cc4OC)c(=S)[nH]c3c2)cc1 returned Gal4-VP16 FLuc 16µM* and RORgamma inh inconclusive.
Screening COc1ccc(CN2C(=S)NC(C)(C)CC2(C)O)cc1 (centres undefined) returned ATXN2 expr inh -2%, S2 tox inactive, Gal4-VP16 FLuc inconclusive, TGFb SMAD3 inh 15%, HepG2 tox 12% and RORgamma inh 13µM*.
CCCC(=O)NC(c1cccs1)c1cc([N+](=O)[O-])c2cccnc2c1O (centres undefined) was read as ATXN2 expr inh inconclusive, S2 tox inconclusive, Gal4-VP16 FLuc 4µM*, TGFb SMAD3 inh -32%, HepG2 tox -18% and RORgamma inh 5.6µM*.
Screening C[C@H](NC(=O)C(C#N)=Cc1cccc(Br)n1)c1ccccc1 returned ATXN2 expr inh 22µM*.
For Cc1cc(C(=O)OCC(=O)NC(=O)C2CCCCC2)ccc1[N+](=O)[O-] the results were TGFb SMAD3 inh -2% and HepG2 tox 4%.
Screening O=C(Nc1nnc(-c2ccc(F)cc2)o1)c1cccc([N+](=O)[O-])c1 returned ATXN2 expr inh 0%, S2 tox inactive, Gal4-VP16 FLuc 0.79µM*, TGFb SMAD3 inh -2%, HepG2 tox 0% and RORgamma inh 0.4µM*.
For O=C(Nc1cc(S(=O)(=O)N2CCCCC2)ccc1Cl)c1ccccc1NS(=O)(=O)c1ccc(F)cc1 the results were ATXN2 expr inh inconclusive, S2 tox inconclusive, Gal4-VP16 FLuc 5.6µM*, TGFb SMAD3 inh 3.5µM*, HepG2 tox -29% and RORgamma inh inconclusive.
CCC(C)CCCCC(=O)N[C@@H](CCN)C(=O)NC(C(=O)N[C@H](CCN)C(=O)N[C@@H]1CCNC(=O)C([C@@H](C)O)NC(=O)[C@@H](CCN)NC(=O)[C@@H](CCN)NC(=O)[C@@H](CC(C)C)NC(=O)[C@H](Cc2ccccc2)NC(=O)[C@H](CCN)NC1=O)[C@@H](C)O (some centres undefined) was read as ATXN2 expr inh 3%.
